According to PubChem BioAssay AID1220 (Sanford-Burnham Center for Chemical Genomics, 2008):
Among all 190,000 compounds or so, about 1,300 (0.68%) were called active. For the sample, actives were picked, then their nearest neighbours and some compounds at random. Values without a mark were called inactive. Cut-off read from the data, not from the text of the source: active = inhibition above about 50%; inactive = the rest.

Target: Mannose-6-phosphate isomerase (Homo sapiens) (UniProt P34949)
Experiment: human PMI inhibitors, high substrate, primary screen, biochemical, fluorescence intensity, high mannose 6-phosphate (AID 1220)
Details: recombinant PMI enzyme, coupled fluorescence intensity; at 20 µM; stronger effect = higher value

Sequence of Mannose-6-phosphate isomerase (Homo sapiens) (P34949 whole entry, looked up): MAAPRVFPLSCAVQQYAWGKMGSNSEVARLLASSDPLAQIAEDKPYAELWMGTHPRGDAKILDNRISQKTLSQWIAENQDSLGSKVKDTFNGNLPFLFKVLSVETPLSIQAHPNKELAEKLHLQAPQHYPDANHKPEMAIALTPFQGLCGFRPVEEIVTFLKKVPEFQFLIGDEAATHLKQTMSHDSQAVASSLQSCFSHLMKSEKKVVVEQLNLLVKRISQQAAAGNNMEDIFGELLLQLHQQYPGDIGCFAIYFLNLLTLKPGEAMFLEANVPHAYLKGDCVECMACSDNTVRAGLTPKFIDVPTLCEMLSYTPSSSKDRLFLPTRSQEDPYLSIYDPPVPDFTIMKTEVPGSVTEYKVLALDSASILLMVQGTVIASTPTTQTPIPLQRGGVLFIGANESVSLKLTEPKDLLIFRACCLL

| Structure (SMILES) | inhibition |
| --- | --- |
| O=C(Cn1cncn1)NCCC(c1ccccc1)c1ccccc1 | 5.2% |
| CCOC(=O)N1CCN(C(=S)Nc2cccc(C)c2C)CC1 | 8.4% |
| O=C(O)c1ccccc1OC(=O)C12CC3CC(CC(C3)C1)C2 | 2.3% |
| O=C(O)CSCC(=O)Nc1ccc(Cl)cc1C(F)(F)F | -0.6% |
| Cn1ncc(N=Cc2c(O)ccc3ccccc23)c1C(=O)Nc1cccc(Cl)c1 | 64% (active) |
| CC(=O)OCc1c(F)c(F)c(-n2nc(C)cc2C)c(F)c1F | 1.5% |
| O=C(COC(=O)c1ccccc1[N+](=O)[O-])c1ccc(C2CCCCC2)cc1 | -0.8% |
| O=S1(=O)Nc2c(ccc3cccnc23)-c2ccccc21 | 69.5% (active) |
| CC(C)c1ccc2oc(-c3cc(N)ccc3O)nc2c1 | -12.6% |
| Cn1cc(Br)c(C(=O)NN2C(=O)C3C4C=CC(C5CC45)C3C2=O)n1 (stereo not drawn) | 2.3% |
| O=C(CN1CCOc2ccccc21)N1CCCC1 | 3.6% |
| Cc1cccc(C)c1OCC(=O)Nc1nnc(C2CCCO2)s1 (stereo not drawn) | 53.1% (active) |
| CCCC(C(=O)NC1CCCC1)N(Cc1ccc2c(c1)OCO2)C(=O)c1snc(C(N)=O)c1N (stereo not drawn) | -8.2% |
| Cc1cccc(OCC(=O)OCC(=O)c2c(N)n(C)c(=O)n(C)c2=O)c1C | 3.8% |
| Cc1nn(-c2ccccn2)c2c1C(c1ccccn1)C1=C(CCCC1=O)N2 (stereo not drawn) | 0.2% |
| CC1CCC2(CC1)NC(=O)N(NC(=O)CCl)C2=O (stereo not drawn) | -10.3% |
| COc1cc(C(=O)NCC(C)C)cc(OC)c1OC | -10.5% |
| O=C(N/N=C/c1c[nH]c2ccccc12)c1ccn(Cc2ccc(Cl)cc2)n1 | 1.6% |
| COc1ccc(Cl)cc1CSc1n[nH]c(C)n1 | 8.9% |
| COc1ccc(C=Nc2ccc3[nH]ncc3c2)c(O)c1 | 59.8% (active) |
| COc1ccc(OC)c(S(=O)(=O)Nc2ccccc2SC)c1 | 57.1% (active) |
| CN(CC(=O)Nc1ccc(N2CCOCC2)cc1)C(=O)C1CCCC1 | 9.6% |
| c1ccc2c3c(cc(N4CCOCC4)c2c1)OC1(N2CCOCC2)CCCCC1O3 (stereo not drawn) | 60.5% (active) |
| CCOC(=O)N1CCN(c2cc(=O)n(-c3ccccc3C)c(=O)[nH]2)CC1 | -8% |
| NC(=O)c1cc2ccccc2o/c1=N/NC(=O)c1cccs1 | 2.2% |

| Structure (SMILES) | inhibition |
| --- | --- |
| N#CC1=C2SCN(Cc3ccco3)CN2C(=O)CC1c1ccc(Cl)cc1 (stereo not drawn) | 53.5% (active) |
| CCOC(=O)c1ccc(NC2OC(=O)c3ccccc32)cc1 (stereo not drawn) | -0.5% |
| CC(=O)N1CC=C2C(C#N)=C(N)C(C#N)(C#N)C(CCc3ccccc3)C2C1 (stereo not drawn) | 14% |
| COc1ccc2c(c1)CC/C(=C\C=C\c1ccccc1)C2=O | 52.8% (active) |
| CCN1CCN(c2cc(C)c3cc(NC(=O)c4ccc(Br)o4)ccc3n2)CC1 | -5.1% |
| CCOC(=O)N1CCN(C(=O)CSCc2ccc(Br)cc2)CC1 | 1.1% |
| CCCN(CCC)C(=O)CC(c1ccccc1)c1cc(Br)ccc1O (stereo not drawn) | 17.3% |
| COc1ccc(-c2cc(C(=O)Nc3c(C)nn(Cc4ccc(Cl)cc4)c3C)no2)cc1 | 1.1% |
| COc1ccc(NC(=S)Nc2cccc(Cl)c2Cl)cc1OC | 40.9% |
| CCc1nnc(NC(=O)CSc2nnc3c(C)cc4c(C)ccc(C)c4n23)s1 | 2.3% |
| O=[N+]([O-])c1cccnc1NCc1cccs1 | 3.1% |
| C=CCOc1c(Br)cc(CNc2ccc(NC(=O)C(C)C)c(OC)c2)cc1OC | 41.7% |
| COC(=O)CCc1c(C)c(C(=O)c2ccc(F)cc2)c2ccccn12 | 6.2% |
| C/C(=C/C(=O)N1CCc2ccccc21)C(=O)O | 2.1% |
| CCN1C(=O)/C(=C\N2CCCCCC2)SC1=S | 7% |
| COC(=O)c1nnn(-c2nc(N3CCOCC3)nc(N3CCOCC3)n2)c1C | 8.7% |
| CN(C)CCCNc1oc(-c2ccccc2)nc1C#N | -7.3% |
| Cc1cc(O)cc(O)c1C(=O)Cc1ccccc1 | -2.6% |
| O=C1C=CC(=O)C(C2=C3C(=O)N(CCc4ccccc4)CC(=O)N3CCC2)=C1 | 50.6% (active) |
| COc1ccc(S(=O)(=O)Nc2cc3c4c(oc3c3ccccc23)CCCC4=O)cc1 | 14.6% |
| CC1(C)CC(=O)C2=C(C1)NC(=O)CC2c1ccc(F)cc1 (stereo not drawn) | -3.1% |
| COc1cc(OC)c(NC(=O)CC(C)=O)cc1Cl | 26.6% |
| O=C(c1ccc(Br)o1)N1CCN=C1SCc1cccnc1 | 2.2% |
| CN(C)N1C(N)=C(C#N)C(c2ccsc2)C2=C1CC(C)(C)CC2=O (stereo not drawn) | 18.1% |
| COC(=O)c1c(-c2ccco2)csc1NC(=O)C1CC=CCC1C(=O)O (stereo not drawn) | 59% (active) |

| Structure (SMILES) | inhibition |
| --- | --- |
| CCC(=O)NC(=S)Nc1cccc(NC(=O)c2ccco2)c1 | 9.6% |
| CC(CNc1ccccc1O)C(=O)O (stereo not drawn) | 64.7% (active) |
| Cc1ccc(S(=O)(=O)N(C)C)cc1NC(=O)COC(=O)c1n[nH]c(=O)c2ccccc12 | -8% |
| O=[N+]([O-])c1c(NCCCO)cc(N2CCN(Cc3ccc4c(c3)OCO4)CC2)c2nonc12 | 45.2% |
| O=C(COc1ccc(Br)cc1)NCCO | 8.7% |
| COc1ccc(N)c2c1C(=O)c1ccccc1C2=O | 23.8% |
| CN1CCN(C(=O)C2=C[C@@H](c3ccccc3)C[C@@H](OCc3ccc(CO)cc3)O2)CC1 | 1.7% |
| O=C(NCc1cccnc1)c1ccc(COc2ccccc2Br)o1 | 11.6% |
| CCCCCn1c(=O)[nH]c2c(c1=O)CCC2 | 4.7% |
| COc1cc(CNCCCCO)ccc1OCc1ccccc1F | 2.9% |
| CC(=O)c1cccc(NC(=O)C(=O)Nc2cccc3ccccc23)c1 | -6.5% |
| COc1cccc2c(=O)c3cccc(N)c3[nH]c12 | 65.6% (active) |
| O=C(NCc1ccco1)C(C(=O)c1ccccc1)n1ccccc1=O (stereo not drawn) | 1% |
| O=C(O)c1ccc(COc2ccccc2/C=C2\NC(=O)N(Cc3ccc(F)cc3)C2=O)cc1 | -7.9% |
| CCN(CC)CCCNC(=O)CSc1c2c(nc3cc(Cl)ccc13)CCCC2 | -5.8% |
| CCOC(=O)c1nn(-c2ccc(OC)cc2)c(=O)c2c(N)scc12 | 27.4% |
| CC1=CC(C)(C)N(C(=O)CSc2ncn[nH]2)c2ccccc21 | -9.5% |
| O=C1C(Cl)=C(NCC2CCCO2)C(=O)N1c1ccccc1 (stereo not drawn) | 2.7% |
| O=C(Oc1cccc2cccnc12)c1cccc(N2C(=O)C3C4CCC(C4)C3C2=O)c1 (stereo not drawn) | 51.9% (active) |
| CC(=O)NC(=S)Nc1ccc(S(=O)(=O)N2CCOCC2)cc1 | -4.7% |
| COCc1cc(CN2CCN(C)CC2)c(O)c2ncccc12 | 37.9% |
| C/C(=N\N=C\c1ccc(N(C)C)cc1)c1cccc([N+](=O)[O-])c1 | -128% |
| O=C(O)CCSc1nnc(COc2ccc([N+](=O)[O-])cc2)n1-c1ccccc1 | 7.5% |
| CC(C)c1ccc(NC(=S)Nc2ccc3cn[nH]c3c2)cc1 | 46.1% |
| Cc1cc(C)n(-c2cc(C(=O)O)cc(C(=O)O)c2)n1 | -12.4% |

| Structure (SMILES) | inhibition |
| --- | --- |
| O=C(c1ccccc1)c1cc2ccccc2o1 | -9.2% |
| Cc1ccc([N+](=O)[O-])cc1S(=O)(=O)NCCc1c(C)[nH]c2c(C)cccc12 | -3% |
| Cc1ccccc1NC(=S)N1CCOCC1 | -2.1% |
| CCCC(=O)NC(c1ccc(N(C)C)cc1)c1c(O)ccc2ccccc12 (stereo not drawn) | 54.8% (active) |
| CN1CC=C2C(C#N)=C(N)C(C#N)(C#N)C(CCc3ccccc3)C2C1 (stereo not drawn) | 17.3% |
| O=C(COC(=O)COc1ccccc1)Nc1ccccc1OC(F)F | -0.8% |
| Cc1ccc(O)c(CNc2cccc3cccnc23)c1 | 63.8% (active) |
| COc1cc(C2Nc3ccc4ncccc4c3C3=C2C(=O)CCC3)ccc1O (stereo not drawn) | 46.7% |
| N#CCCCN1C(=O)C(O)(CC(=O)c2ccc3c(c2)OCCO3)c2ccccc21 (stereo not drawn) | 11.1% |
| Cc1ccccc1NC(=O)CC(O)(C(F)(F)F)C(F)(F)F | -6% |
| CCN(CC)c1ccc(C=Nc2ccccc2C)c(O)c1 | 66.6% (active) |
| Cc1ccc(C2C(C#N)=C(N)Oc3n[nH]c(C)c32)cc1 (stereo not drawn) | 8.4% |
| Cc1nc2ccc(Nc3nc4cc(S(=O)(=O)N5CCOCC5)ccc4o3)cc2s1 | 61.9% (active) |
| COc1cc(Cl)c(C)cc1NC(=O)CSc1nnc(CCC(=O)O)c(=O)[nH]1 | 6.6% |
| COc1cc(NC(=O)Cn2cnc3ccccc3c2=O)c(OC)cc1Cl | 14.9% |
| CCC(=O)Nc1cc(-c2nn3c(C)nnc3s2)ccc1C | 1.7% |
| COc1cc(-c2cc(N)n(S(=O)(=O)c3ccccc3)n2)cc(OC)c1OC | -2.1% |
| Cc1c(C(=O)NCC2CCCO2)oc2ccc(S(=O)(=O)N3CCCCC3)cc12 (stereo not drawn) | -6.8% |
| CC(=O)Nc1cccc(NC(=S)Nc2ccc(F)c(Cl)c2)c1 | 41.1% |
| Cc1nc(NCC2CC2)c2nnn(Cc3ccccc3)c2n1 | 59.2% (active) |
| CCn1c(C)nc2cc(C(=O)N/N=C/c3cccc(OC)c3O)ccc21 | -8.6% |
| Cc1ccc(C(=O)NNc2cc(N3CCCC3)nc(N3CCCC3)n2)cc1 | 51.4% (active) |
| O=C(Nc1ccc(F)cc1F)Nc1ccc(F)cc1F | -3.6% |
